Source: PubChem (National Center for Advancing Translational Sciences (NCATS))
An excerpt weighted towards active compounds, which were near 2.6% of everything screened.
ClpP mod: qHTS Assay for Activators of ClpP | ATP-dependent Clp protease proteolytic subunit (Bacillus subtilis (strain 168)), P80244 | purified B. subtilis ClpP, FRET peptide cleavage, 20 min | Potency, µM (series often up to 57.5 µM), inactives show at the highest dose activity change, negative = active | hit rate 1.9% among 340,000; active = well fitted falling curve with a large enough effect; inconclusive = small, poorly fitted or top-dose-only effect; inactive = no such curve, though single readings can be large or run the other way; note: potency is the fitted concentration of half-maximal effect; the source files actives as falling curves though it sought activators and does not explain the sign; nearly all actives have a fitted effect of over 65% in size
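FRET quenching reversal measured ClpP activation: 10 microg/mL B. subtilis ClpP at pH 8 with the FRET-FV decapeptide, read at 430 nm after 320 nm excitation. The 20-min minus 0-min signal was scaled between DMSO/no-enzyme wells and ADEP (5.8 microM final).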
KCNH2 WT inh: KCNH2 (human, wildtype) channel inhibition; hit rate 0.37% among 340,000; U2OS, BacMam KCNH2, thallium flux FluxOr; hits give low values; activity change, % at 1.84 µM; AID 720551;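 active = maximum activity change below -70%; inconclusive = maximum activity change between -70% and -50%; inactive = maximum activity change above -50%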; note: % is set by controls: 0 for no effect and ±100 for the full control effect
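U2OS cells transduced with wild-type KCNH2 virus are loaded with FluxOr dye for 45 min, and thallium flux is measured in kinetic reads before and after stimulation buffer. Rate constants are normalized to DMSO controls.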
TRPV1 agonist: agonists of human vanilloid receptor 1 (TRPV1); Q8NER1; hit rate 0.19% among 320,000; activation, % at 8.33 µM; TRPV1-expressing cells, Fluo-8 calcium influx, agonist mode; AID 540275; in the data active = activation above about 80%; inconclusive = between about 30% and that limit; note: 0% is about no effect
Target sequence (Q8NER1 whole entry, looked up): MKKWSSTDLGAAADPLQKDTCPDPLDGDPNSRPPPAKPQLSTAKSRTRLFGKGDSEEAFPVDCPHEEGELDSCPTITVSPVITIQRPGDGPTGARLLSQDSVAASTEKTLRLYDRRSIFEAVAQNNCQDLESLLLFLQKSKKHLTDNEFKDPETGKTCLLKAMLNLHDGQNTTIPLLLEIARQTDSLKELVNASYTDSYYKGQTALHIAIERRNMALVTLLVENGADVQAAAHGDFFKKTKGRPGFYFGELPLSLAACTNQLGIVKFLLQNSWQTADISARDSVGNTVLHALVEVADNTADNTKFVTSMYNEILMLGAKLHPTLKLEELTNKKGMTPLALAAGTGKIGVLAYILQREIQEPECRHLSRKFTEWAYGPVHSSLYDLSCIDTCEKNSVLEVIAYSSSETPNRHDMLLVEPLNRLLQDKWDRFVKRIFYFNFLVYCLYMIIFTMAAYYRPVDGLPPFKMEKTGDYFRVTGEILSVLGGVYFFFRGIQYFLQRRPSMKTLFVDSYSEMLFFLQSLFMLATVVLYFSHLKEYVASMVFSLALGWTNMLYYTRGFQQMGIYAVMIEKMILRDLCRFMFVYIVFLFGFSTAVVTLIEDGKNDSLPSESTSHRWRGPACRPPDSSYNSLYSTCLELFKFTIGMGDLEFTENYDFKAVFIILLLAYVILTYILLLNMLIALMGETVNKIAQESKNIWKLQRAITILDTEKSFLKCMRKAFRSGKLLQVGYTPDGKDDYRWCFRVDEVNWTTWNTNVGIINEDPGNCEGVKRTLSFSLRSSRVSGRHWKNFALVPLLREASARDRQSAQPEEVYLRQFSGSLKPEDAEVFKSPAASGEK
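Fluo-8 calcium influx in TRPV1-expressing cells, kinetic read (ex 480/em 520 nm). Compound added and read 3 min for agonist activity, followed by capsaicin at EC20 final and 2 min further read for enhancement.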
TRPV1 potentiator: human TRPV1 potentiation. Q8NER1. TRPV1-expressing cells, Fluo-8 calcium influx, capsaicin EC20 potentiation. potentiation, % at 8.33 µM. hit rate 0.02% among 320,000. AID 540277; in the data active = potentiation above about 80%; inconclusive = between about 30% and that limit; note: 0% is about no effect
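TRPV1-expressing cells were cultured overnight at 35.5C and loaded with Fluo-8 calcium dye for 40 to 90 min at room temperature. After a 10 s baseline, compound was added and calcium influx was read kinetically for 3 min (ex 480/em 520 nm).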
KCNH2 3.1 inh: KCNH2 3.1 (human) potassium channel inhibition. AID 720553. U2OS KCNH2 3.1, thallium flux FluxOr; hits give low values. activity change, % (tested at about 1.8 µM). hit rate 0.95% among 340,000;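 active = maximum activity change below -70%; inconclusive = maximum activity change from -70% to -50%; inactive = maximum activity change above -50%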;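 note: thallium influx rate constant from kinetic fluorescence after stimulation buffer; % is set by controls: 0 for no effect and ±100 for the full control effect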
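Thallium flux read-out: FluxOr dye with Red40 quencher in HBSS/HEPES, 45 min at RT. Rate constants from kinetic reads were normalized to positive and negative DMSO controls. Cells: U2OS virally expressing the 3.1 isoform.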
p53 reactivation: restores transcriptional activity of mutant p53; H1299 p53-A138V BP100-luciferase reporter, luminescence, 24 h; Potency, µM (highest dose often 92.2 µM), for the others: top-dose activity change, positive = activation, most hits filed as activators; hit rate 0.063% among 320,000; active = well fitted activation curve with a large enough effect; inconclusive = small, poorly fitted or top-dose-only effect; inactive = no such curve, though single readings can be large or run the other way; note: potency is the fitted concentration of half-maximal effect; % of control where 0% means no effect; nearly all actives have a fitted effect of over 45% in size
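H1299 (p53-null), stable ts p53-A138V + BP100-Luc; 1000 cells/well, Opti-MEM/10% FBS; cpd 4 pt, 1:5; 24 h, 37 deg C, 5% CO2; detection reagent 10 min RT; luminescence.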
* hit, by the source's call; ? = inconclusive; . = no result given.

SMILES | ClpP mod | KCNH2 WT inh | TRPV1 agonist | TRPV1 potentiator | KCNH2 3.1 inh | p53 reactivation
CCCOc1ccc(CNC(=O)c2oc3ccc4c(c3c2C)C(=O)CC(C)(CC)O4)cc1 (configuration not stated) | -6% | . | . | . | . | .
COC(=O)c1ccc(-n2nnc(-c3nc(-c4ccc5c(c4)OCO5)no3)c2C)cc1 | -1% | . | . | . | . | .
COc1ccc(C2C(C(=O)Nc3ccccc3OC)=C(C)Nc3ncnn32)cc1 (configuration not stated) | -2% | 4 | -1 | 2 | 21 | -8%
O=C(C1CCCN1S(=O)(=O)c1cccc2nsnc12)N1CCN(c2ccccc2)CC1 (configuration not stated) | 0% | -5 | 2 | 16 | 23 | -4%
CCN1CCN(C(CNS(=O)(=O)c2cccs2)c2cccnc2)CC1 (configuration not stated) | 2% | 16 | 0 | 7 | -462* | -3%
COc1ccc(/C=C/C(=O)NCc2ccccn2)cc1 | 25µM* | -22 | 1 | 5 | 3 | 5%
CN1CCc2cc3c(c4c2C1CC41CCC(=NO)CC1)OCO3 (configuration not stated) | 32µM* | 4 | 1 | ? | -1 | 2%
CCCC(=O)NNC(=O)c1c(O)c2ccccc2[nH]c1=O | . | 7 | -2 | 16 | 12 | 5%
CCN(CC)CCCN(C(=O)c1cccs1)c1nc(-c2ccc(OC)cc2)cs1 | -1% | 27 | 6 | 0 | ? | 0%
COc1cc2c(cc1OC)-c1cc(NC3CC3)nc(=O)n1CC2 | -29% | -5 | 2 | -3 | -1 | -4%
COc1ccc(CCNC(=O)c2ccc(Cn3c(=O)c4ccccc4n(Cc4ccc(F)cc4Cl)c3=O)cc2)cc1OC | 1% | . | . | . | . | .
O=C(O)CCN1C(=O)c2ccc(NC(=O)CSc3ccccc3)cc2C1=O | 1% | -3 | -2 | -8 | 5 | 11%
Cc1nc(SCc2cc(=O)c3cccc(F)c3[nH]2)n[nH]1 | 0% | . | . | . | . | .
Cc1ccc2cc(C#N)c(NCCNC(=O)C3CC3)nc2c1C | 35µM* | -6 | -1 | -7 | 2 | 2%
O=S(=O)(c1ccc(Cl)cc1)N1CCC(n2cnc3cc(C(F)(F)F)ccc32)CC1 | -12% | -41 | . | . | -83* | .
CCC(c1nnnn1CCOC)N(Cc1cc2c(C)cc(C)cc2[nH]c1=O)CC1CCCO1 (configuration not stated) | 28µM* | 11 | 0 | -17 | -4 | -8%
Nc1c(C(=O)NCc2ccco2)c2nc3ccccc3nc2n1CCc1ccc(F)cc1 | 16µM* | -13 | 8 | -2 | 1 | -9%
Cc1[nH]c2ccccc2c1C(c1c(C)[nH]c2ccccc12)c1c(C)[nH]c2ccccc12 | 0% | . | . | . | . | .
CCCCc1ccc(C(=O)COC(=O)c2ccc3nc(C)c(C)nc3c2)cc1 | -2% | . | . | . | . | .
CCOC(=O)c1nc(C)sc1-c1ccnn1S(=O)(=O)c1cccc(Cl)c1 | . | -135* | 19 | 17 | 6 | 2%
O=C1C(C=NCCCN2CCOCC2)=C(O)c2ccccc21 | 0% | -2 | 0 | 2 | 4 | 11%
CCOC(=O)Cc1cc(-c2ccc(OC)cc2)nc2ccc3ccccc3c12 | 8.9µM* | 0 | 5 | 5 | -4 | 9%
CCn1cc(C(=O)O)c(=O)c2cc(F)c(N3CCN(S(=O)(=O)c4ccc(NC(=O)OC)cc4)CC3)cc21 | 18µM* | -4 | -5 | 6 | 4 | -9%
COc1ccc(OCC(=O)Nc2ccc3c(c2)nc(CCN2CCC(C)CC2)n3C)cc1 | -4% | 1 | 2 | -9 | -31 | 0%
CC1(C(=O)Nc2ccc(Cl)c(Cl)c2)CCN1C(=O)Cc1ccc(-c2ccccc2)cc1 (configuration not stated) | 0% | . | . | . | . | .
SMILES | ClpP mod | KCNH2 WT inh | TRPV1 agonist | TRPV1 potentiator | KCNH2 3.1 inh | p53 reactivation
Cc1ccc(CCNC(=O)c2cc3cc(S(=O)(=O)N4CCCCC4)ccc3n2C)cc1 | -1% | . | . | . | . | .
O=C1N(Cc2ccccc2)CC2(Br)COCOC12O (configuration not stated) | -4% | -22 | . | . | -7 | .
COc1cc2c(cc1NC(=O)CSc1ccccc1)oc1ccccc12 | -19% | -10 | -1 | 10 | 21 | 22%
O=C(COC(=O)Cn1nnc2ccccc21)Nc1ccccc1Br | 28µM* | 1 | 0 | -1 | -8 | -1%
COc1ccc(C(=O)NCc2nnc(SCC(=O)N3CCCCC3)o2)cc1 | . | -3 | 1 | -8 | -92* | -5%
Cc1cc(OCc2nn[nH]n2)c2c(C)c(CC(=O)O)c(=O)oc2c1 | ? | -4 | . | . | -11 | 5%
C[N+]1(CC(=O)c2ccc(F)cc2)CCc2ccccc2C1 (configuration not stated) | 0% | . | . | . | . | .
CC(C)c1nn2c(=O)cc(COC(=O)c3cccc(NC(=O)CCc4ccccc4)c3)nc2s1 | 4% | . | . | . | . | .
Cc1ccc(C2=NN(CCC(=O)NCc3ccc4c(c3)OCO4)C(=O)CC2)cc1 | 7.9µM* | 1 | -2 | 4 | -26 | -7%
O=C(Nc1ccc2oc(-c3ccccc3)nc2c1)C1CCCO1 (configuration not stated) | -1% | -11 | 19 | -2 | -3 | ?
COc1cccc(NC(=O)CSc2nc(=O)n(Cc3ccncc3)c3c2CCC3)c1 | -3% | . | . | . | . | .
COc1ccc(OC)c(-n2c(-c3ccc(S(C)(=O)=O)cc3)cc(C=O)c2C)c1 | -24% | 6 | 1 | 0 | -10 | 1%
O=C(N/N=C/C=C/c1ccccc1)C(O)c1ccccc1 (configuration not stated) | 0% | -11 | . | . | -3 | .
Cc1[nH]c2ccccc2c1-c1nc2ccccc2[nH]1 | 16µM* | 5 | -1 | ? | -10 | 22%
CCC(=O)NC(=S)Nc1ccccc1F | 13µM* | 11 | -1 | -2 | -9 | 1%
CCN1CCCC1CNC(=O)c1ccc2c(=O)n(CCOC)c(=O)[nH]c2c1 (configuration not stated) | 32µM* | 0 | -1 | 7 | 4 | 0%
CCOC(=O)c1nn(-c2ccc(Cl)cc2)c2nc(CC)c(C#N)c(=O)n12 | 896% | -1 | -2 | 10 | -8 | 1%
CCCN1CCC(=O)N([C@H](CSc2ccc(C)cc2)c2ccccc2)CC1 | -12% | . | 15 | -18 | . | 17%
O=C(CSC1=NCCS1)N1N=C(c2cccs2)CC1c1ccc(F)cc1 (configuration not stated) | 5% | 18 | . | . | 2 | .
CCOc1ccc(S(=O)(=O)Nc2ccccn2)c2ccccc12 | 35µM* | 7 | -5 | -13 | 15 | -3%
Clc1ccc(CNc2cc(-c3ccccc3)nc3nncn23)cc1 | -25% | . | . | . | . | .
CCOC(=O)N1CCN(Cc2nc(N)nc(Nc3ccc(Cl)cc3)n2)CC1 | . | 6 | 5 | 2 | -100* | 5%
COc1ccc(CCNC(=O)c2ccc(Cn3c(=O)c4ccccc4n(Cc4cccc(F)c4)c3=O)cc2)cc1OC | 35µM* | . | . | . | . | .
Cn1c(CCN2CCN(c3ccccn3)CC2)nc2cc(NS(=O)(=O)c3ccc(Cl)cc3)ccc21 | -4% | -80* | 2 | 27 | -104* | 6%
